Screening data from PubChem.
Most compounds without a hit are left out; they make up all but 4% or so of the library.
NLRP3 yeast inh: NALP3 inflammasome inhibitors in reconstituted yeast, primary screen, luminescence, uHTS; Yeast reconstituted NLRP3/ASC/caspase-1, beta-gal luminescence, 24 h; inhibition, % at 10 µM; 0.39% of 330,000 active;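 active = inhibition of 50% or more; inactive = inhibition below 50%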
NALP1 yeast inh: NALP1 inflammasome inhibitors in reconstituted yeast, colorimetric, S. cerevisiae, triplicate retest | S. cerevisiae NALP1/ASC/caspase-1 growth, X-gal OD620, 72 h | inhibition, % at 10 µM | 0.61% of 280,000 active | AID 2071, 2009; in the data active = inhibition mostly above about 24%, no sharp cut-off; inactive = mostly below about 32%
tim10-1 inh: growth inhibitors of tim10-1 mutant yeast, primary screen, luminescence, uHTS; 2.2% of 330,000 active; S. cerevisiae tim10-1 ts strain growth, BacTiter-Glo, 24 h; AID 463190, 2010; inhibition, % at 20 µM;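 active = inhibition of at least 40%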;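 also: mutant grown at 25 °C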
tim23-1 inh: growth inhibitors of tim23-1 mutant yeast, primary screen, luminescence, uHTS; S. cerevisiae tim23-1 growth, BacTiter-Glo luminescence, 24 h; inhibition, % at 20 µM; 1.3% of 330,000 active;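 active = growth inhibition of the mutant yeast at or above 50%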;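 also: temperature-sensitive mutant grown at 25 °C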
TIM10 inh: growth inhibitors of isogenic TIM10 control yeast, primary screen, counter-screen for tim10-1 yeast inhibitor project, luminescence, uHTS; inhibition, % at 10 µM; AID 463195, 2010; 1.4% of 330,000 active; S. cerevisiae TIM10 strain growth, BacTiter-Glo luminescence, 24 h;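 active = inhibition of 40% or more at the single tested concentration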;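 also: wild-type TIM10 isogenic control strain grown at permissive 25 °C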
tim10-1 conf: growth inhibitors of tim10-1 mutant yeast, confirmation, single concentration, luminescence, S. cerevisiae; shares compounds with tim10-1 inh; S. cerevisiae tim10-1 ts strain growth, BacTiter-Glo, 24 h; inhibition, % at 20 µM; 56% of 7,400 active; AID 463213, 2010;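 active = inhibition of yeast growth at or above a set limit in either of two repeat tests at 20 µM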;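 also: tim10-1 mutant grown at permissive 25 °C to find synthetic lethal compounds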
A number is an active result.

`Cc1oc2c(O)c(O)ccc2c(=O)c1-c1cnn(-c2ccccc2)c1` gave NLRP3 yeast inh inactive, NALP1 yeast inh inactive, tim10-1 inh inactive, tim23-1 inh inactive and TIM10 inh inactive.
Cc1nn(Cc2ccc(C(=O)Nc3ccccc3F)cc2)c(C)c1Cl was read as NLRP3 yeast inh inactive, NALP1 yeast inh inactive, tim10-1 inh 40.8, tim23-1 inh inactive, TIM10 inh inactive and tim10-1 conf inactive.
Cc1ccccc1NC(=S)NCc1ccc2c(c1)cc(C)n2C was read as NLRP3 yeast inh inactive, NALP1 yeast inh inactive, tim10-1 inh 43, tim23-1 inh inactive, TIM10 inh inactive and tim10-1 conf inactive.
Screening CC(=O)Nc1nc2ccccc2n1Cc1ccccc1C returned NLRP3 yeast inh inactive, NALP1 yeast inh inactive, tim10-1 inh 46, tim23-1 inh inactive, TIM10 inh inactive and tim10-1 conf inactive.
`Cn1cc(C(=O)NCCN2CCN(c3cccc(Cl)c3)CC2)c2c3ccccc3n(C)c2c1=O` gave NLRP3 yeast inh inactive, NALP1 yeast inh inactive, tim10-1 inh 46, tim23-1 inh inactive, TIM10 inh inactive and tim10-1 conf inactive.
Screening Cc1cccc(N2CCN(C(=O)C3CCN(S(=O)(=O)c4cccc5nsnc45)CC3)CC2C)c1 (stereo not given) returned NLRP3 yeast inh inactive, NALP1 yeast inh inactive, tim10-1 inh 40, tim23-1 inh inactive, TIM10 inh inactive and tim10-1 conf inactive.
For O=S(=O)(c1ccccc1)N(CC(O)COc1ccccc1)c1ccccc1 (stereo not given) the results were NLRP3 yeast inh inactive, NALP1 yeast inh inactive, tim10-1 inh inactive, tim23-1 inh inactive and TIM10 inh inactive.
Cc1c(NS(=O)(=O)c2cccc(C(=O)OCC(=O)N(C)C3CCCCC3)c2)c(=O)n(-c2ccccc2)n1C was read as NLRP3 yeast inh inactive, NALP1 yeast inh inactive, tim10-1 inh inactive, tim23-1 inh inactive and TIM10 inh inactive.
CCC1CN(C(=O)NCc2ccc(F)cc2)c2cc(C)ccc2O1 (stereo not given) was read as NLRP3 yeast inh inactive, NALP1 yeast inh inactive, tim10-1 inh 41, tim23-1 inh inactive, TIM10 inh inactive and tim10-1 conf inactive.
Screening CCCCCCc1cc2cc(C(N)=O)c(=N)oc2cc1O returned NLRP3 yeast inh inactive, NALP1 yeast inh inactive, tim10-1 inh 42, tim23-1 inh inactive, TIM10 inh inactive and tim10-1 conf inactive.
Screening Cc1ccc(-c2nc(N)c3c(-c4ccc(C)cc4)nn(C(C)(C)C)c3n2)cc1 returned NLRP3 yeast inh inactive, NALP1 yeast inh inactive, tim10-1 inh inactive, tim23-1 inh inactive and TIM10 inh inactive.
For O=C1C(=O)N(CCS(=O)(=O)c2ccccc2)c2ccc(F)cc21 the results were NLRP3 yeast inh inactive, NALP1 yeast inh inactive, tim10-1 inh inactive, tim23-1 inh inactive and TIM10 inh inactive.
N/C(=N\OC(=O)N1CCOCC1)c1ccc(Cl)cc1 was read as NLRP3 yeast inh inactive, NALP1 yeast inh inactive, tim10-1 inh 61, tim23-1 inh inactive, TIM10 inh inactive and tim10-1 conf 49.
For Nc1ccc(-c2cc3ccccc3oc2=O)cc1 the results were NLRP3 yeast inh inactive, NALP1 yeast inh inactive, tim10-1 inh inactive, tim23-1 inh inactive and TIM10 inh inactive.
Screening O=C1C2C3C=CC(C3)C2C(=O)N1CCN1CCN(S(=O)(=O)/C=C/c2ccccc2)CC1 (stereo not given) returned NLRP3 yeast inh inactive, NALP1 yeast inh inactive, tim10-1 inh 41.9, tim23-1 inh inactive, TIM10 inh inactive and tim10-1 conf inactive.
Screening O=C(NNC(=O)c1ccc([N+](=O)[O-])o1)c1ccccc1 returned NLRP3 yeast inh inactive, NALP1 yeast inh inactive, tim10-1 inh inactive, tim23-1 inh inactive and TIM10 inh inactive.
For CCOC(=O)c1sc(-c2ccc(Br)cc2)cc1N the results were NLRP3 yeast inh inactive, NALP1 yeast inh inactive, tim10-1 inh 67.4, tim23-1 inh inactive, TIM10 inh inactive and tim10-1 conf 58.2.
For Cc1ccc(S(=O)(=O)/N=C2/NC(=O)/C(=C\c3cc(Br)cc(Br)c3O)S2)cc1 the results were NLRP3 yeast inh inactive, NALP1 yeast inh inactive, tim10-1 inh 42, tim23-1 inh inactive, TIM10 inh inactive and tim10-1 conf 37.
COc1ccc(NC2CC(=O)N(c3cc([N+](=O)[O-])ccc3C)C2=O)cc1 (stereo not given) was read as NLRP3 yeast inh inactive, NALP1 yeast inh inactive, tim10-1 inh inactive, tim23-1 inh inactive and TIM10 inh inactive.
CC(C)(C)/C(COc1ccccc1[N+](=O)[O-])=N/O was read as NLRP3 yeast inh inactive, NALP1 yeast inh inactive, tim10-1 inh inactive, tim23-1 inh inactive and TIM10 inh inactive.
`Cc1nn(CC(=O)Nc2ccc3nc4n(c(=O)c3c2)CCCC4)c(C)c1[N+](=O)[O-]` gave NLRP3 yeast inh inactive, NALP1 yeast inh inactive, tim10-1 inh inactive, tim23-1 inh inactive and TIM10 inh inactive.
Screening CC(OC(=O)c1ccc([N+](=O)[O-])s1)C(=O)NC1CCCCC1C (stereo not given) returned NLRP3 yeast inh inactive, tim10-1 inh 47, tim23-1 inh inactive, TIM10 inh inactive and tim10-1 conf 39.
For CC(C)(C)CC(=O)N1CCN(c2ccc(S(=O)(=O)N3CCOCC3)cc2[N+](=O)[O-])CC1 the results were NLRP3 yeast inh inactive, tim10-1 inh inactive, tim23-1 inh inactive and TIM10 inh inactive.
For COc1ccc(CC(=O)OCC(=O)Nc2ncc(Cl)c(C)c2Cl)cc1 the results were NLRP3 yeast inh inactive, tim10-1 inh 43, tim23-1 inh inactive, TIM10 inh inactive and tim10-1 conf 30.
Screening CC1=NN(C(=O)c2ccc(Cn3nc(C)c(Br)c3C)cc2)C(O)(C(F)(F)F)C1 (stereo not given) returned NLRP3 yeast inh inactive, NALP1 yeast inh inactive, tim10-1 inh 41, tim23-1 inh inactive, TIM10 inh inactive and tim10-1 conf inactive.
For Cc1ccc(C)c(C(=O)CCC(=O)NCc2ccc(Cl)cc2)c1 the results were NLRP3 yeast inh inactive, NALP1 yeast inh inactive, tim10-1 inh inactive, tim23-1 inh inactive and TIM10 inh inactive.
`O=C(Nc1nccs1)C1CCN(S(=O)(=O)c2ccccc2)CC1` gave NLRP3 yeast inh inactive, NALP1 yeast inh inactive, tim10-1 inh inactive, tim23-1 inh inactive and TIM10 inh inactive.
`Cc1ccc(S(=O)(=O)CCC(=O)OCC(=O)c2cc(C)ccc2C)cc1` gave NLRP3 yeast inh inactive, tim10-1 inh inactive, tim23-1 inh inactive and TIM10 inh inactive.
For COc1ccc(/C=C\C(=O)O[C@@H]2C(O)C(O[C@@H]3OC(C)[C@H](O[C@@H]4OCC(O[C@H]5O[C@H](CO)[C@@H](O)C(O)C5O)C(O)C4O)C(O)C3O)[C@H](OC(=O)[C@]34CCC(C)(C)C[C@@H]3C3=CCC5[C@@]6(C)CC(O)C(O[C@@H]7OC(CO)C(O)[C@H](O)[C@H]7O)[C@@](C)(C(=O)O)C6CC[C@@]5(C)[C@]3(CO)CC4)O[C@H]2C)cc1 (stereo not given in full) the results were NLRP3 yeast inh inactive, tim10-1 inh 48, tim23-1 inh inactive, TIM10 inh inactive and tim10-1 conf 38.
Nc1c(C(=O)O)sc2nc3c(cc12)CCCC3 was read as NLRP3 yeast inh inactive, tim10-1 inh inactive, tim23-1 inh inactive and TIM10 inh inactive.
